The nature of assay [1]: qHTS drug screen for cell cycle checkpoint inhibitors in PARPi-resistant BRCA-mutant ovarian cancer cell lines. (AID 1963452; calls by dose curve). The note with it: PEO1/OlaR viability, CellTiter-Glo luminescence, 96 h, stronger effect = lower value. An outline of the steps:
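PEO1, PEO4 and PEO1/OlaR ovarian cancer cells, 600 per well, exposed 96 h at 37C to a dilution series. Viability read by CellTiter-Glo luminescence, normalized to DMSO and empty wells; activity summarized as Z-AUC.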

The nature of assay [2]: qHTS profiling for inhibitors of Plasmodium falciparum proliferation (AID 504749).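 For activity, negative = inhibition: 0% = DMSO vehicle and full inhibition = artemisinin control.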 For all read-outs here: nearly all actives have a fitted effect of over 60% in size. Note: potency is the fitted concentration of half-maximal effect. The note with it: P. falciparum in erythrocytes, SYBR Green DNA, 72 h; for activity, negative = inhibition: at 28.7 µM (top of the series). Summed up: (§1)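 Three-day growth assay of blood-stage parasites in erythrocytes (0.3% parasitemia, 2.5% hematocrit) at 37 C, 5% CO2, quantified by SYBR Green DNA staining after overnight detergent lysis.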
Background: qHTS replaces the single test concentration by a dilution series.

The test system of the next assay is 7G8. The assay is described as above. The note with it: P. falciparum in erythrocytes, SYBR Green DNA, 72 h; series mostly up to 28.7 µM. Summed up: as §1
In another assay the test system is AS120. The description is as above. The note with it: P. falciparum in erythrocytes, SYBR Green DNA, 72 h; series mostly up to 28.7 µM. An outline of the steps: as §1
The subject of another assay is CP191. The description is as above. The note with it: P. falciparum in erythrocytes, SYBR Green DNA, 72 h; series mostly up to 28.7 µM. An outline of the steps: as §1
For a further assay, the system named is CP203. The description is as above. The note with it: P. falciparum in erythrocytes, SYBR Green DNA, 72 h; series mostly up to 28.7 µM. Summed up:
as §1

A further assay deals with CP211. The assay is described as above. The note with it: P. falciparum in erythrocytes, SYBR Green DNA, 72 h; series mostly up to 28.7 µM. Summed up:
as §1

The next assay has as its system CP215. The description is as above. The conditions noted are these: P. falciparum in erythrocytes, SYBR Green DNA, 72 h; series mostly up to 28.7 µM. Summed up:
as §1

The subject of another assay is CP217. The description is as above. The note with it: P. falciparum in erythrocytes, SYBR Green DNA, 72 h; series mostly up to 28.7 µM. Summed up: as §1
The test system of another assay is 3D7. Described as above. The conditions noted are these: P. falciparum in erythrocytes, SYBR Green DNA, 72 h; series mostly up to 28.7 µM. An outline of the steps: as §1
The test system of another assay is AA1029. Described as above. The note with it: P. falciparum in erythrocytes, SYBR Green DNA, 72 h; series mostly up to 28.7 µM. An outline of the steps:
as §1

The test system of another assay is ATS189. The description is as above. The note with it: P. falciparum in erythrocytes, SYBR Green DNA, 72 h; series mostly up to 28.7 µM. An outline of the steps: as §1
In a further assay the test system is ATS95. The description is as above. The note with it: P. falciparum in erythrocytes, SYBR Green DNA, 72 h; series mostly up to 28.7 µM. An outline of the steps: as §1
In the next assay the test system is C2A. The description is as above. The note with it: P. falciparum in erythrocytes, SYBR Green DNA, 72 h; series mostly up to 28.7 µM. An outline of the steps:
as §1

The subject of a further assay is CP185. The description is as above. The note with it: P. falciparum in erythrocytes, SYBR Green DNA, 72 h; series mostly up to 28.7 µM. Summed up:
as §1

For another assay, the system named is CP194. Described as above. The conditions noted are these: P. falciparum in erythrocytes, SYBR Green DNA, 72 h; series mostly up to 28.7 µM. An outline of the steps: as §1
The next assay deals with CP201. Described as above. The note with it: P. falciparum in erythrocytes, SYBR Green DNA, 72 h; series mostly up to 28.7 µM. An outline of the steps: as §1
The next assay has as its system CP192. The assay is described as above. The note with it: P. falciparum in erythrocytes, SYBR Green DNA, 72 h; series mostly up to 28.7 µM. An outline of the steps:
as §1

Where [3] appears, read: measured here: PEO1 parental Z-AUC.

Records with an inconclusive call do not appear. The source made the active and inactive calls. Unless noted, calls come from the whole dose curve; as a rule, active = well fitted inhibition curve with a large enough effect; inconclusive = small, poorly fitted or top-dose-only effect; inactive = flat fitted curve, though single readings scatter.

Regarding `Cc1cc(C2CCCCC2)n(O)c(=O)c1`, the Z-AUC is 0.662 (inactive) in [1], 0.159 in [1] (setting [3]) and -0.0703 in [1] (measured here: PEO4 Z-AUC). The Potency is 3.55 µM (active) in assay [2] (parasite line B); 3.16 µM (active) in the assay on 7G8; 3.55 µM (active) with AS120; 3.16 µM (active) in the assay with CP191; 6.42 µM (active) with CP203; 6.42 µM (active) with CP211. Also, the Potency in the assay on CP215 was 1.02 µM (active); in the assay with CP217, 3.55 µM (active).

On to `CCC(C)(Oc1ccc(C2(c3ccc(OC(C)(CC)C(=O)O)cc3)CCCCC2)cc1)C(=O)O` (stereo not drawn), for which the Z-AUC in assay [1] was 0.486 (inactive); in [1] (setting [3]), 0.92; in assay [1] (measured here: PEO4 Z-AUC), 0.795. For the same compound, the activity, negative = inhibition in assay [2] (parasite line A) was 2.31% (inactive); in [2] (parasite line B), -9.49% (inactive). For the same compound, the Potency result in the assay on 3D7, with 7G8, in the assay with AA1029, in the assay on AS120, in the assay on ATS189 and with ATS95 was “inactive” each time. Moreover, the Potency result in the assay on C2A, in the assay with CP185, with CP191, in the assay with CP194, in the assay on CP201 and in the assay on CP203 was “inactive” throughout. The Potency result in the assay with CP211, in the assay with CP215 and in the assay with CP217 was “inactive” throughout.

As to `Nc1nc(Cl)nc2c1ncn2[C@H]1C[C@H](O)[C@@H](CO)O1`, the Z-AUC in assay [1] was -0.756 (inactive); in assay [1] (setting [3]), -0.859; in assay [1] (measured here: PEO4 Z-AUC), -0.649. Further, the activity, negative = inhibition in assay [2] (parasite line A) is -3.94% (inactive); in assay [2] (parasite line B) it was 14.5% (inactive). In addition, the Potency result in the assay with 3D7, with 7G8, in the assay on AA1029, in the assay with AS120, in the assay with ATS189 and with ATS95 was “inactive” in each case. For the same compound, the Potency entry in the assay with C2A, with CP185, in the assay on CP191 and with CP217 was “inactive” each time.

As for `CC1(C)NC(=O)N(c2ccc([N+](=O)[O-])c(C(F)(F)F)c2)C1=O`, the figures for the Z-AUC in assay [1], in assay [1] (setting [3]) and in assay [1] (measured here: PEO4 Z-AUC) were 1.11 (inactive), 0.722 and 0.784, respectively. In addition, the activity, negative = inhibition in assay [2] (parasite line A) was -1.6% (inactive); in [2] (parasite line B), 7.49% (inactive). Besides, the Potency result in the assay on 3D7, in the assay with 7G8, with AA1029, with AS120, with ATS189 and in the assay on ATS95 was “inactive” throughout. Besides, the Potency entry in the assay on C2A, with CP185, in the assay with CP191, in the assay on CP192, in the assay with CP194 and in the assay with CP201 was “inactive” each time. Also, the Potency result with CP211, in the assay on CP215 and with CP217 was “inactive” in each case.

As for `CCN(CC)CCOc1ccc(Cc2ccccc2)cc1`, the Z-AUC in [1] is 1.12 (inactive); in [1] (setting [3]), 0.729; in assay [1] (measured here: PEO4 Z-AUC), 0.289. Also, the activity, negative = inhibition in assay [2] (parasite line A) was 8.39% (inactive); in [2] (parasite line B) it was 6.88% (inactive). Also, the Potency result in the assay on 3D7, in the assay on AA1029, in the assay on AS120, with ATS189, with ATS95 and in the assay with C2A was “inactive” each time. In addition, the Potency entry in the assay with CP185, in the assay with CP191, in the assay with CP192, in the assay on CP194, in the assay with CP201 and in the assay with CP203 was “inactive” each time. Also, the Potency entry with CP211, in the assay with CP215 and in the assay on CP217 was “inactive” each time. Also, the Potency with 7G8 was 12.6 µM (active).

Take `CCCc1cc(=O)[nH]c(=S)[nH]1`: the Z-AUC in [1] is -0.283 (inactive); in assay [1] (setting [3]), -0.244; in assay [1] (measured here: PEO4 Z-AUC), 0.119. The activity, negative = inhibition in assay [2] (parasite line A) was 3.45% (inactive); in [2] (parasite line B), 5.92% (inactive). Moreover, the Potency result in the assay on 3D7, in the assay on 7G8, in the assay with AA1029, with AS120, with ATS189 and in the assay on ATS95 was “inactive” in each case. For the same compound, the Potency result in the assay with C2A, in the assay with CP185, in the assay on CP191, in the assay on CP192, in the assay with CP194 and with CP201 was “inactive” each time. Besides, the Potency entry in the assay on CP203, with CP211, in the assay with CP215 and in the assay with CP217 was “inactive” each time.

For the origin of these results see PubChem BioAssay (NCATS).
